The source made the active and inactive calls. The calls were made as follows: active = hit-call score of the fitted dose curve at least 0.9, where 1 is the maximum; inactive = score below 0.9.
What follows are molecules tested against Peroxisome proliferator-activated receptor gamma (Homo sapiens) (UniProt P37231) (assay: ERF_TW_NR_hPPARG: Eurofins (ERF) Nuclear Receptor (NR) Radioligand Binding LeadHunter Assay for human Peroxisome Proliferator-activated Receptor gamma (PPARg) Agonism, conducted at Taiwan lab site).
Sequence of Peroxisome proliferator-activated receptor gamma (Homo sapiens) (P37231 whole entry, looked up): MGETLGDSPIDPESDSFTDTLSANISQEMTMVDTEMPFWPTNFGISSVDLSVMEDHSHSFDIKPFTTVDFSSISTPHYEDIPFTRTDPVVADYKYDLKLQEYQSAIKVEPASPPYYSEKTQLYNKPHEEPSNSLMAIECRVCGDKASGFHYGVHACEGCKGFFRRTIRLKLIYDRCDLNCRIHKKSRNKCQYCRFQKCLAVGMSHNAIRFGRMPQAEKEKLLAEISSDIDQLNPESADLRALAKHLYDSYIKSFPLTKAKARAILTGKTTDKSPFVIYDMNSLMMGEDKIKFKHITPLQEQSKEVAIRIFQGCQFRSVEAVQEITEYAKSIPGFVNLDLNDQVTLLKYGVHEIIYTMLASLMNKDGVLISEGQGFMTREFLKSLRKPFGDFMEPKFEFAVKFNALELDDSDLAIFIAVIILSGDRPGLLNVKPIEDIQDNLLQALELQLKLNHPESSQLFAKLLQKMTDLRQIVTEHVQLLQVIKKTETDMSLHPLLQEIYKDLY
Procedure: ERF_TW_NR_hPPARG is a biochemical, single-readout assay that uses extracted gene-proteins in a cell-free assay. Measurements were taken 24 hour after chemical dosing in a 96-well plate. See PPARgamma Human NHR Binding (Agonist Radioligand) Assay, Panlabs.ERF_TW_NR_hPPARG is an assay component calculated from the ERF_TW_NR_hPPARG assay. It is designed to measure radioligand binding using a type of binding reporter as detected by scintillation counting with radiometry technology.Data from the assay component ERF_TW_NR_hPPARG was analyzed at the assay endpoint, ERF_TW_NR_hPPARG, in the positive analysis fitting direction relative to DMSO as the negative control and baseline of activity. Using a type of binding receptor, gain-of-signal activity can be used to understand changes in binding receptor as they relate to gene PPARG.To generalize the intended target to other relatable targets, this assay endpoint is annotated to the nuclear receptor intended target family, where the subfamily is non-steroidal.
Human recombinant PPARgamma-LBD expressed in insect cells are used in modified Tris-HCl buffer pH 7.2. A 0.03 ug aliquot is incubated with 5 nM [3H]Rosiglitazone and 1 ug anti-GST antibody for 24 hours at 4C. Non-specific binding is estimated in the presence of 10 uM rosiglitazone. Receptors are counted to determine [3H]Rosiglitazone specifically bound. Compounds are screened at 10 uM.Test Sample Requirements: Minimum for 1) Screen: 25 ul of 10 mM stock -OR- 1 mg (pre-weighed). 2) Dose Response: 60 ul of 10 mM stock -OR- 1 mg (pre-weighed).

AC50, active:
O=S(=O)(O)C(F)(F)C(F)(F)C(F)(F)C(F)(F)C(F)(F)C(F)(F)C(F)(F)F 31.7 µM
O=C(CC(=O)C(F)(F)C(F)(F)C(F)(F)F)c1cccs1 7.47 µM
O=C(O)C(F)(F)C(F)(F)C(F)(F)C(F)(F)C(F)(F)C(F)(F)C(F)(F)C(F)(F)Cl 13.4 µM

Source: PubChem BioAssay AID2284205 (EPA ToxCast)
